Experimental findings from PubChem BioAssay (NCATS) are described below.

The structures appear in SMILES notation. Where “and” joins values, the source holds several entries; their conditions need not be identical. Equal values may be shown once. Results filed as inconclusive are left out. Calls of active or inactive are those of the source. Unless noted, the call rests on the fitted dose curve; in most records, active means well fitted cell-killing curve with a large enough effect; inconclusive means small, poorly fitted or top-dose-only effect; inactive means flat fitted curve, though single readings scatter.

Experiment [1] in a line: Cell Viability - LYMP2-025 (AID 976).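 Further: series mostly up to about 92 µM; plate controls were DMSO only for no effect and tetraoctylammonium bromide control for full effect.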 An outline of the steps:
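CellTiter-Glo luminescence (cellular ATP) after 24 h compound exposure at 37 C; LYMP2-025 human lymphoblastoid cells, 2500/well, complete medium. Tetraoctylammonium bromide positive control. AC50 by Hill equation fit of qHTS concentration-response.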

A short description of experiment [2]: Cell Viability - LYMP2-002 (AID 977).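 Further: series mostly up to about 92 µM; plate controls were DMSO only for no effect and 92 µM tetraoctylammonium bromide for full effect.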 The method, boiled down: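 Human lymphoblastoid cells (2500/well) in complete medium were preincubated 5 hr at 37 C, then exposed to compounds for 24 hr at 37 C. Intracellular ATP was read by CellTiter-Glo luminescence; AC50 came from Hill-equation concentration-response fits.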
Experiment [3] can be described thus: Cell Viability - LYMP2-006 (AID 978). Further: series mostly up to about 92 µM; on the % scale 0 is the no-effect control and ±100 the full control effect; nearly all actives have a fitted effect of over 60% in size. The method, boiled down: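 Human lymphoblastoid cells, 2500 per well, were preincubated 5 hr at 37 C, then exposed to compounds for 24 hr at 37 C in complete medium. Viability was read as intracellular ATP by CellTiter-Glo luminescence; AC50 from Hill-equation fits of qHTS concentration-response data.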
The nature of experiment [4]: Cell Viability - LYMP2-007 (AID 979).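 Further: cells exposed to compound for 24 h before reading; 0% = DMSO only and the negative end = 92 µM tetraoctylammonium bromide; nearly all actives have a fitted effect of over 60% in size.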 The method, boiled down:
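qHTS cytotoxicity: 2500 cells/well, 5 hr 37 C settle, compound 24 hr 37 C, CellTiter-Glo 30 min RT, luminescence. Decrease in ATP = toxicity. AC50 by standard Hill equation; tetraoctylammonium bromide positive control.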

A short description of experiment [5]: Cell Viability - LYMP2-008 (AID 980). Further: on the % scale 0 is the no-effect control and ±100 the full control effect; nearly all actives have a fitted effect of over 60% in size. An outline of the steps:
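Luminescent ATP read-out (CellTiter-Glo, 30 min RT) after 24 hr compound exposure at 37 C of human lymphoblastoid cells in complete medium. Decrease in ATP taken as cytotoxicity; AC50 derived by standard Hill fit of qHTS concentration-response data.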

Experiment [6] is described as follows: Cell Viability - LYMP2-012 (AID 982).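 Further: cellular ATP by luciferase luminescence where a drop means cytotoxicity; cells exposed to compound for one day before reading; 0% = DMSO only and full loss = 92 µM tetraoctylammonium bromide; nearly all actives have a fitted effect of over 55% in size.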
Experiment [7] is described as follows: Cell Viability - LYMP2-014 (AID 983).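 Further: series mostly up to about 92 µM; plate controls were DMSO only for no effect and 92 µM tetraoctylammonium bromide for full effect; nearly all actives have a fitted effect of over 50% in size.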 An outline of the steps:
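2500 cells/well, 5 hr 37 C; cpd 24 hr 37 C, complete medium; CellTiter-Glo 30 min RT, luminescence; ATP loss = toxicity; AC50 via Hill eqn; tetraoctylammonium bromide positive control.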

A short description of experiment [8]: Cell Viability - LYMP2-016 (AID 984). Further: on the % scale 0 is the no-effect control and ±100 the full control effect; nearly all actives have a fitted effect of over 55% in size. An outline of the steps: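 Human lymphoblastoid cells (LYMP2-016), 2500/well in complete medium, preincubated 5 hr at 37 C, then compound-treated 24 hr at 37 C. Intracellular ATP read by CellTiter-Glo luminescence after 30 min at room temperature; AC50 from Hill-equation concentration-response fits.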
A short description of experiment [9]: Cell Viability - LYMP2-018 (AID 985).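 Further: plate controls were DMSO only for no effect and tetraoctylammonium bromide at 92 µM for full effect; nearly all actives have a fitted effect of over 50% in size.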 An outline of the steps: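 2500 cells/well; 5 hr 37 C; cmpd 24 hr 37 C, complete medium; CellTiter-Glo 30 min RT; luminescence. Tetraoctylammonium bromide positive control. AC50 via Hill fit.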
Experiment [10] is described as follows: Cell Viability - LYMP2-020 (AID 986).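 Further: series mostly up to about 92 µM; plate controls were DMSO only for no effect and tetraoctylammonium bromide at 92 µM for full effect; nearly all actives have a fitted effect of over 55% in size.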 The method, boiled down:
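qHTS, 2500 cells/well; 5 hr then 24 hr compound exposure, 37 C; CellTiter-Glo luminescence after 30 min RT; ATP decrease taken as cytotoxicity; AC50 via Hill equation; tetraoctylammonium bromide positive control.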

Experiment [11] can be described thus: Cell Viability - LYMP2-024 (AID 988).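 Further: plate controls were DMSO only for no effect and 92 µM tetraoctylammonium bromide for full effect; nearly all actives have a fitted effect of over 60% in size.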 An outline of the steps:
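ATP-based luminescence (CellTiter-Glo, 30 min RT) after 24 h compound exposure at 37 C of 2500 lymphoblastoid cells/well; decrease in ATP taken as cytotoxicity. qHTS concentration-response fitted to standard Hill equation for AC50.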

Experiment [12] in a line: Cell Viability - LYMP2-026 (AID 989). Further: on the % scale 0 is the no-effect control and ±100 the full control effect; nearly all actives have a fitted effect of over 50% in size. An outline of the steps: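 qHTS cytotoxicity: 2500 cells/well, 5 hr 37 C, compound 24 hr 37 C, CellTiter-Glo 30 min RT, luminescence. Tetraoctylammonium bromide positive control. AC50 via standard Hill fit.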
A short description of experiment [13]: Cell Viability - LYMP1-002 - Assay at 24 hr (AID 993). Further: on the % scale 0 is the no-effect control and ±100 the full control effect. The method, boiled down: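 CellTiter-Glo luminescence (intracellular ATP) after 24 h compound exposure, 37 C, in LYMP1-002 human lymphoblastoid cells; decreased ATP taken as cytotoxicity. AC50 from standard Hill fit of concentration-response curves.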
Experiment [14] can be described thus: Cell Viability - LYMP1-002 - Assay at 40 hr (AID 994). The method, boiled down: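 qHTS cytotoxicity; 2500 cells/well, 5 hr 37 C settle, compound 40 hr 37 C. CellTiter-Glo, 30 min RT, luminescence (ATP). Concentration-response, Hill fit → AC50. Pos. ctrl tetraoctylammonium bromide.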
A short description of experiment [15]: qHTS Assay for Identification of Small Molecule Inducers of Hypoxia Response (AID 2120; active means well fitted curve in the direction sought with a large enough effect in the signal ratio, with a control signal flat, not every such curve was filed as active; the % refers to the signal ratio; further: 0% is about no effect). The method, boiled down: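 Read-out: CCF4 FRET emission ratio 460nm/530nm (excitation 405nm), converted to %Activity, with AC50 fitted across a compound titration. ME-180 cells carried an HRE-driven beta-lactamase reporter; compound exposure 17 h, 37 degrees C.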
(In general: In qHTS, concentration-response curves come from the screen itself.)

Experiment [16] concerns the target Glucocorticoid receptor (Homo sapiens) (UniProt P04150). Put plainly: qHTS assay for small molecule agonists of glucocorticoid receptor signaling (AID 588532; active means well fitted curve in the direction sought with a large enough effect in the signal ratio, with a control signal flat; the % refers to the signal ratio;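 further: 100% = dexamethasone at 0.1 µM and 0% = DMSO only wells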). Conditions: HeLa MMTV-bla, beta-lactamase ratio, agonist, 18 h; stronger effect = higher value; percent of dexamethasone control, DMSO zero. The method, boiled down:
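Using MMTV-bla HeLa cells in medium with 1% stripped FBS and 25 mM HEPES, compounds were titrated and incubated overnight-length (18 h). Beta-lactamase cleavage of CCF4 was quantified by dual-emission fluorescence.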

Experiment [17] shares this target. Put plainly: qHTS assay for small molecule antagonists of glucocorticoid receptor signaling (AID 588533; active means well fitted inhibition curve with a large enough effect in the signal ratio, with a control signal flat, not every such curve was filed as active; the % refers to the signal ratio;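 further: cells stimulated with 2 nM dexamethasone as agonist; on the % scale 0 is the no-effect control and ±100 the full control effect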). An outline of the steps: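 Antagonist-mode qHTS: compound titrations added to GRE-bla HeLa cells, then dexamethasone 2 nM final; 18 h, 37 C. CCF4 FRET fluorescence normalized to dexamethasone and DMSO; IC50 from Hill fit.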
For experiment [18], the target named is Peroxisome proliferator-activated receptor delta (Homo sapiens) (UniProt Q03181). Put plainly: qHTS assay for small molecule agonists of peroxisome proliferator-activated receptor delta signaling (AID 588534; calls by dose curve;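 further: 0% = DMSO basal wells and 100% = positive control agonist at 10 µM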). An outline of the steps:
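Titration series tested in agonist mode on beta-lactamase reporter cells; 18 hrs at 37 C after a 5 hr pre-incubation. Readout: CCF4 fluorescence, 2 hrs RT. Hill equation gives EC50 and maximal response.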

The nature of experiment [19]: qHTS assay for small molecule antagonists of peroxisome proliferator-activated receptor delta signaling (AID 588535; active means well fitted inhibition curve with a large enough effect in the signal ratio, with a control signal flat, not every such curve was filed as active; the % refers to the signal ratio;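 on max response: cells co-treated with a PPAR-delta agonist as stimulator during compound exposure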). To be noted: HEK293T PPARd-UAS-bla, beta-lactamase FRET ratio, 18 h; 460 nm channel. An outline of the steps: (§1)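 Antagonist-mode qHTS using GeneBLAzer PPAR-delta-UAS-bla HEK293T cells; compound exposure 18 hrs at 37 C over a titration. Ratiometric CCF4 fluorescence at 460/530 nm; concentration-response points fitted to the Hill equation.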

Experiment [20] concerns the target Peroxisome proliferator-activated receptor delta (Homo sapiens) (UniProt Q03181). The description is as above. The method, boiled down:
as §1

Experiment [21] deals with Vitamin D3 receptor (Homo sapiens) (UniProt P11473). Put plainly: qHTS assay for small molecule antagonists of vitamin D receptor signaling (AID 588541; calls by dose curve;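 further: receptor activated by calcitriol during compound treatment; series mostly up to about 77 µM; on the % scale 0 is the no-effect control and ±100 the full control effect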). The method, boiled down:
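Antagonist-mode beta-lactamase reporter assay: HEK293T VDR-UAS-bla cells were exposed to titrated compound alongside 1-alpha,25-dihydroxyvitamin D3 at 3 nM final for 16 h. Values were normalized to the 50 nM agonist control and DMSO basal, with IC50 and efficacy from Hill equation fits.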

Experiment [22] shares this target. Briefly: qHTS assay for small molecule agonists of vitamin D receptor signaling (AID 588543; calls by dose curve;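 further: 0% = DMSO basal and 100% = reference agonist control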). The method, boiled down: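 GeneBLAzer VDR-UAS-bla HEK293T cells in 2% charcoal-stripped FBS medium were dosed with compound titrations for 16 h at 37 °C; CCF4 β-lactamase readout (405 nm ex, 460/530 nm em). EC50 and efficacy from Hill fits, normalized to 50 nM calcitriol (100%) and DMSO (0%).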

Experiment [23] can be described thus: qHTS assay for small molecule agonists of retinoid X receptor alpha signaling (AID 588544). To be noted: HEK293T RXRa-UAS-bla, beta-lactamase reporter, 18 h; 530 nm emission.

Sequence of Peroxisome proliferator-activated receptor delta (Homo sapiens) (Q03181 whole entry, looked up): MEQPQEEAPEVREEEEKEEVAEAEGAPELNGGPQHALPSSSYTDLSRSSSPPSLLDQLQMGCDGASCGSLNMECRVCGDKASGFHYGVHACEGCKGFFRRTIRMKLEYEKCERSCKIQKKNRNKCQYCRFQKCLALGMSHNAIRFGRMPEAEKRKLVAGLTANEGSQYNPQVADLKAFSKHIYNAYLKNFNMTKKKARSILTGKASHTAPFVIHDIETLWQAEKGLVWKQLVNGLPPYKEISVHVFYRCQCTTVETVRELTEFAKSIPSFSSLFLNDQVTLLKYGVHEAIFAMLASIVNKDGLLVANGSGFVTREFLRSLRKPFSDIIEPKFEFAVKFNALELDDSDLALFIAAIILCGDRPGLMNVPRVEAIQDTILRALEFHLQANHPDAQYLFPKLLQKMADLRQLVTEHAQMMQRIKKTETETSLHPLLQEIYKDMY
Sequence of Vitamin D3 receptor (Homo sapiens) (P11473 whole entry, looked up): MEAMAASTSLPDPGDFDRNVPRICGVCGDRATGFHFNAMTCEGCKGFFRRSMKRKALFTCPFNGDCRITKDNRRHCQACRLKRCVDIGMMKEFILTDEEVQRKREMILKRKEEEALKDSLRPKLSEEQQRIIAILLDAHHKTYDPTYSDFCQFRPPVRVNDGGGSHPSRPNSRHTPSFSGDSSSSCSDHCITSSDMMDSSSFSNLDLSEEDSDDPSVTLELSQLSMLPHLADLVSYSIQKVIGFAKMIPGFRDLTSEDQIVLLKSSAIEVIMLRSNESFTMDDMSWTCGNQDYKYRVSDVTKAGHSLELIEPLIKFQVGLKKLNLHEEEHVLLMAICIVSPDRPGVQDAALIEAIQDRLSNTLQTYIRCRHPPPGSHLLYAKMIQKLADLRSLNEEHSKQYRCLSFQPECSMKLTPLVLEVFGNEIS
Sequence of Glucocorticoid receptor (Homo sapiens) (P04150 whole entry, looked up): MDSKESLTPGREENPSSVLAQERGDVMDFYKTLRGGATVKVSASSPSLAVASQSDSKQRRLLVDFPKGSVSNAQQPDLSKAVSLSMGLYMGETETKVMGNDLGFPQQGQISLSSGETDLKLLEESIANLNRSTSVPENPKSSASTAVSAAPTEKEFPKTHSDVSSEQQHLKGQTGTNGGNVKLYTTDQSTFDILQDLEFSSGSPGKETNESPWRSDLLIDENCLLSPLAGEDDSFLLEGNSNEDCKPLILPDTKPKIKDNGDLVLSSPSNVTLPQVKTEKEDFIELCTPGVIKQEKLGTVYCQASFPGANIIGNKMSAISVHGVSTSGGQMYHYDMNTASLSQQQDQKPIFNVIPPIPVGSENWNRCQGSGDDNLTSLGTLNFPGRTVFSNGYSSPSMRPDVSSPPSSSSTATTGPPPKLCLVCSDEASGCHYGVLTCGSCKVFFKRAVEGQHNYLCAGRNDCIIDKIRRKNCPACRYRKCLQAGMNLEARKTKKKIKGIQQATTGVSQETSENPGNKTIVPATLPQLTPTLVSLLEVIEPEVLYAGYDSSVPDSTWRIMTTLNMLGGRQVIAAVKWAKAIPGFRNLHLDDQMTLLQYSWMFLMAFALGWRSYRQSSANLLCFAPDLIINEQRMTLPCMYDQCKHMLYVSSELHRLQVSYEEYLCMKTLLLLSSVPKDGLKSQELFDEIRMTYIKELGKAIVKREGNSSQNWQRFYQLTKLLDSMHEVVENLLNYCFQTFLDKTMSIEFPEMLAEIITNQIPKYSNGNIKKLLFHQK

For the compound `CCOc1cc(C=O)ccc1O`, the result in [1], in [2], in experiment [3], in experiment [4], in experiment [5] and in experiment [6] was inactive. Also, the call in [7], in experiment [8], in [9], in experiment [10], in [11] and in experiment [12] was inactive. The outcome in experiment [13], in experiment [15], in experiment [20] and in experiment [21] was inactive. Besides, the Potency result in [14], in experiment [17], in [18] and in experiment [22] was “inactive” throughout. Further, in [16], the activation is 0.229% (inactive) and -4.79% (inactive). For the same compound, the values for the max response in experiment [19] and in [23] were -4.7% and 11.5%, respectively.
